The values below come from PubChem BioAssay AID1347420 (Sanford-Burnham Center for Chemical Genomics, 2020).

About 980 (75%) of roughly 1,300 compounds were called active. Not shown: some 4% with an inconclusive outcome. This is one part of the list. A number with no mark means an inactive call.

The target in the assay is Sulfhydryl oxidase 1 (Homo sapiens) (UniProt O00391). Nature of the assay: QSOX1 enzyme inhibitors, primary screen, biochemical, HyperBlu H2O2 luminescence, HTS (AID 1347420). Note: values above 100% were filed as inconclusive. Particulars: recombinant QSOX1, HyperBlu H2O2 luminescence; at 12.5 µM; active compounds read high; active = any value above zero.
Sequence of Sulfhydryl oxidase 1 (Homo sapiens) (O00391 whole entry, looked up): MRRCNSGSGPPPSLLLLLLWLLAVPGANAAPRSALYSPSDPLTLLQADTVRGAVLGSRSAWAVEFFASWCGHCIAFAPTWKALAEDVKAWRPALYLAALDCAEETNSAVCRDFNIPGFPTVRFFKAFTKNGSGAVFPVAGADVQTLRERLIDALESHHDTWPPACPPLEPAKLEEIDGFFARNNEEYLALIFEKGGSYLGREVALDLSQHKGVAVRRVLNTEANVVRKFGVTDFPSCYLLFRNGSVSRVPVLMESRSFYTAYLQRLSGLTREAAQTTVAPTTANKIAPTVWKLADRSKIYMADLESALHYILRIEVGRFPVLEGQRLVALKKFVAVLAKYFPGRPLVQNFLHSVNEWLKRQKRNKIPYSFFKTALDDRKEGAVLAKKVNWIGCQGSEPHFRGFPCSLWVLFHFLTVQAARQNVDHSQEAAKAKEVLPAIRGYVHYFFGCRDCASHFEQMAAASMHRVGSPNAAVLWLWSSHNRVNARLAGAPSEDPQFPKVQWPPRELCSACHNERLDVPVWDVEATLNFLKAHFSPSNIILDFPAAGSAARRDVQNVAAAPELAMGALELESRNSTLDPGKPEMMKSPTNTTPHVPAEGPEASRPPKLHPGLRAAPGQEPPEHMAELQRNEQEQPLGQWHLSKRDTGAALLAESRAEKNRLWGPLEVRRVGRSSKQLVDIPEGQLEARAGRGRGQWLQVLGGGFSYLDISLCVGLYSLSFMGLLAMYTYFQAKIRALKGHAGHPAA
The term inhibition denotes the drop in the measured response relative to a control, in per cent. Turning to `O=C(c1ccccc1)c1ccc2n1CCC2C(=O)O` (centres undefined), the inhibition is 12.6% (active). For `Nc1ncnc2n[nH]c(Nc3ccc(F)cc3)c12`, the inhibition was 81.8% (active). For `O=C(c1ccc(OCCCc2cnc[nH]2)cc1)C1CC1`, the inhibition was 8% (active). The value for `NC/C=C/C(=O)O` was 1.4% (active). Regarding `c1cnc(N2CCN(Cc3ccc4c(c3)OCO4)CC2)nc1`, the inhibition was -5.6%.

For `CCCCCCCC/C=C\CCCCCCCC(=O)NCCc1ccc(O)c(O)c1`, the inhibition is 1.1% (active).

With `O=c1[nH]c(=O)n([C@H]2C[C@H](O)[C@@H](CO)O2)cc1/C=C/Br`, the inhibition was 11.6% (active). As for `Oc1cc2c(cc1O)CN(C(=S)NCCc1ccc(Cl)cc1)CCC2`, the figure is 83.2% (active); as for `COc1ccc([C@@H]2Sc3ccccc3N(CCN(C)C)C(=O)[C@@H]2OC(C)=O)cc1`, 10.6% (active); as for `O=C(c1ccc(Cl)cc1)N1CCN(c2ccc([N+](=O)[O-])c3ncccc23)CC1`, 24.1% (active). With `CC(=O)c1ccc(S(=O)(=O)NC(=O)NC2CCCCC2)cc1`, the inhibition is -1.5%. As for `CCCc1c(-c2ccc(O)cc2)nn(-c2ccc(O)cc2)c1-c1ccc(O)cc1`, the figure is 68.4% (active).

For the molecule `C[C@@H](CN1CCC(Cc2ccccc2)CC1)[C@@H](O)c1ccc(O)cc1`, the inhibition is 3.7% (active). The value for `COc1ccccc1N1CCN(CCCCN2C(=O)c3ccccc3C2=O)CC1` was 2% (active); that for `COc1ccccc1N1CCN(CCCNc2cc(=O)n(C)c(=O)n2C)CC1` was 22% (active). For the molecule `CC(C)C[C@H]1C(=O)N2CCC[C@H]2[C@]2(O)O[C@](NC(=O)[C@@H]3C=C4c5cccc6[nH]c(Br)c(c56)C[C@H]4N(C)C3)(C(C)C)C(=O)N12`, the inhibition is 33.5% (active). For the molecule `COc1cc(Cc2cnc(N)nc2N)cc(OC)c1OC`, the inhibition is -13.7%. As for `NC(N)=NCCCCN=C(N)N`, the figure is 7% (active); as for `O=c1cc(N2CCOCC2)oc2c(-c3ccccc3)cccc12`, 4.6% (active); as for `O=C(O)[C@H]1NCCC[C@H]1C(=O)O`, -4.7%. As to `CN1CCc2ccccc2Cc2[nH]c3ccccc3c2CC1`, the inhibition was 51.2% (active). Regarding `c1ccc(-c2ccccn2)nc1`, the inhibition was 7.1% (active). The value for `CCOC(=O)N1CCN(/[N+]([O-])=N/Oc2ccc([N+](=O)[O-])cc2[N+](=O)[O-])CC1` was 73.3% (active); that for `O=C(O)CCCC[C@@H]1CCSS1` was 0.1% (active); that for `NCC(O)C1CCCCCCC1` (centres undefined) was 18.4% (active).

Take `CC#CCOC(=O)c1c(C)nc2sc3c(c2c1N)CCC(O)C3` (centres undefined): the inhibition is -4.2%. For the molecule `CN1C(=O)CC[C@H]1c1cccnc1`, the inhibition was 3.9% (active). As for `O=C1NC(=O)/C(=C/c2ccc3nccnc3c2)S1`, the figure is 5.7% (active); as for `CC12CC3CC(C)(C1)CC(N)(C3)C2`, -1.7%; as for `CCN1CCCC1CNC(=O)c1cc(S(=O)(=O)CC)c(N)cc1OC` (centres undefined), 3.7% (active). The value for `CC[C@H](NC(=O)c1c(C)c(-c2ccccc2)nc2ccccc12)c1ccccc1` was 9.3% (active). As for `C[C@]12CC[C@@H]3c4ccc(O)cc4CC[C@H]3[C@@H]1CC[C@@H]2O`, the inhibition is 24.6% (active). Regarding `O=C(O)CCc1nc(-c2ccccc2)c(-c2ccccc2)o1`, the inhibition was -0.1%. On to `CCCCCCC/C=C\CCCCCCCCC(=O)O`, for which the inhibition is 11% (active). In the case of `O=C1N=C(O)C(c2ccccc2)(c2ccccc2)N1`, the inhibition was -13.4%. For the molecule `Nc1nc(SCc2ccc([N+](=O)[O-])cc2)c2ncn([C@@H]3O[C@H](CO)[C@H](O)C3O)c2n1` (some centres undefined), the inhibition is 33.7% (active). The value for `N=C(N)SCCc1cnc[nH]1` was -0.5%; that for `NC(CCCP(=O)(O)O)C(=O)O` (centres undefined) was 4% (active); that for `NCCCCNCCCN` was -8.3%. As for `CC(N)C(=O)OC(C)(C)Cc1ccc(Cl)cc1` (centres undefined), the figure is 5.6% (active).

In the case of `CCN(Cc1ccncc1)C(=O)C(CO)c1ccccc1` (centres undefined), the inhibition was 1.5% (active). For the molecule `O=c1c2ccccc2nc2n1CCc1c-2[nH]c2ccccc12`, the inhibition is 5.7% (active).

For `CC(=O)N[C@H]1[C@H]([C@H](O)[C@H](O)CO)OC(C(=O)O)=C[C@@H]1O`, the inhibition was 18.1% (active). As for `COc1ccc(CCN(C)CCCC(C#N)(c2cc(OC)c(OC)c(OC)c2)C(C)C)cc1OC` (centres undefined), the figure is 17% (active). Turning to `O=C(Nc1ccncc1)c1cc([N+](=O)[O-])ccc1Cl`, the inhibition is 41.9% (active). With `COc1cc2c(CCNC(C)=O)c[nH]c2cc1Cl`, the inhibition is 14.3% (active). As to `CC(C)(C)c1ccc(C(=O)CCCN2CCC(OC(c3ccccc3)c3ccccc3)CC2)cc1`, the inhibition is 8.3% (active). As for `COc1ccccc1N1CCN(CCN(C(=O)C2CCCCC2)c2ccccn2)CC1`, the figure is 40.4% (active).

On to `COC(=O)C(C)(N)Cc1ccc(O)cc1` (centres undefined), for which the inhibition was 2.3% (active).

Take `COc1cc2nc(N3CCN(C(=O)C4COc5ccccc5O4)CC3)nc(N)c2cc1OC` (centres undefined): the inhibition is 11.9% (active). The value for `CN1CCN(CC(=O)N2c3ccccc3C(=O)Nc3cccnc32)CC1` was -3.2%.

With `O=C(CCCN1CCC(O)(c2ccc(Cl)cc2)CC1)c1ccc(F)cc1`, the inhibition is 4.3% (active). As for `COc1cccc2c1[C@@H]1CN(CCCCn3c(=O)[nH]c4c(sc5ncc(-c6ccccc6)nc54)c3=O)C[C@@H]1CO2`, the figure is 47% (active). As for `CCN(c1nc(N)c(C(=O)N=C(N)N)nc1Cl)C(C)C`, the figure is 22.6% (active).

Turning to `CCCCCCC(=O)OC1CC(C)(C)NC(C)(C)C1`, the inhibition was -7.9%. For the molecule `COc1cc(N)c(Cl)cc1C(=O)OCCN1CCCCC1`, the inhibition was -7.9%. As to `Brc1ccc([C@H]2CN3CCSC3=N2)cc1`, the inhibition was 18.2% (active). On to `C[N+](C)(C)CCOP(=O)(O)OP(=O)([O-])OC[C@H]1O[C@@H](n2ccc(N)nc2=O)C(O)[C@H]1O` (some centres undefined), for which the inhibition was 20.6% (active). Consider `Cc1cn[nH]c1`, for which the inhibition is -6.5%.

On to `CO[C@@]1(NC(=O)CSCC#N)C(=O)N2C(C(=O)O)=C(CSc3nnnn3C)CS[C@@H]21`, for which the inhibition was 10% (active).

On to `CN1CCN(C2=Nc3cc(Cl)ccc3Nc3ccccc32)CC1`, for which the inhibition is 78.4% (active).

`NC(N)=NC(N)=Nc1cccc(Cl)c1`: the inhibition was 25.1% (active).

`NC(=O)c1cnccn1`: the inhibition was 6.1% (active).

As for `CCCn1c(=O)c2[nH]c(-c3ccc(OCC(=O)NCCN)cc3)nc2n(CCC)c1=O`, the inhibition is -3.6%. As for `CC(C)c1ccc2c(c1)c(SC(C)(C)C)c(CC(C)(C)C(=O)O)n2Cc1ccc(Cl)cc1`, the figure is 0.2% (active).

On to `NC(C(=O)N[C@@H]1C(=O)N2C(C(=O)O)=C(Cl)CS[C@H]12)c1ccccc1` (some centres undefined), for which the inhibition was 23.8% (active). `CN1CCc2cc(O)c(O)cc2C(c2ccccc2)C1` (centres undefined): the inhibition was 67.4% (active).

`CCn1cc(C(=O)O)c(=O)c2cc(F)c(N3CCNC(C)C3)c(F)c21` (centres undefined): the inhibition was 12.8% (active). As for `C[C@]12CCC(=O)C=C1CC[C@@H]1[C@@H]2C(=O)C[C@@]2(C)[C@H]1CC[C@]2(O)C(=O)CO`, the figure is -1.4%. The value for `Cn1c(=O)c2[nH]c(C3CCCC3)nc2n(C)c1=O` was 7.5% (active); that for `CO/N=C(\C(=O)N[C@@H]1C(=O)N2C(C(=O)O)=C(COC(C)=O)CS[C@H]12)c1csc(N)n1` was 26.2% (active); that for `Cc1cc2c(cc1Cl)N(C(=O)Nc1ccnc3ccccc13)CC2` was 52.9% (active). As for `C=C[C@H]1CN2CC[C@@H]1C[C@@H]2[C@H](O)c1ccnc2ccc(OC)cc12`, the inhibition is 4.7% (active).

Turning to `CC(N=C(NC#N)Nc1ccncc1)C(C)(C)C` (centres undefined), the inhibition is -10.9%. As for `COc1cccc(OC)c1OCCNCC1COc2ccccc2O1` (centres undefined), the figure is 23.5% (active); as for `COc1ccc2c(c1)c(CC(=O)O)c(C)n2C(=O)c1ccc(Cl)cc1`, 15.5% (active); as for `CC(C)C[C@H](NC(=O)[C@@H](O)[C@H](N)Cc1ccccc1)C(=O)O`, 0.9% (active).

Take `CCc1ccc(/C=C2/SC(=S)NC2=O)cc1`: the inhibition was 69.4% (active). As to `C[C@H](NC(CCc1ccccc1)C(=O)O)C(=O)N1CCC[C@H]1C(=O)O` (some centres undefined), the inhibition is -5.7%. As for `N[C@@H](Cc1ccc(F)cc1)C(=O)O`, the figure is -2.9%; as for `NOCC(=O)O`, 3% (active); as for `Cc1ccc(S(=O)(=O)N[C@@H](Cc2ccccc2)C(=O)CCl)cc1`, 4% (active).

With `c1cc(CN2CCCCC2)cc(OCCCNc2nc3ccccc3s2)c1`, the inhibition was 7.9% (active).

For the molecule `O=C1c2ccccc2C(=O)c2c(NCCc3ccc(O)cc3)ccc(NCCc3ccc(O)cc3)c21`, the inhibition is 60.9% (active). The value for `CC(/C=C/c1cccc(Oc2ccc(F)cc2)c1)N(O)C(N)=O` (centres undefined) was 17.2% (active); that for `COc1ccccc1N1CCN(CCN(C(=O)c2ccc(I)cc2)c2ccccn2)CC1` was 28.5% (active). As for `CC(=O)[C@H]1CC[C@H]2[C@@H]3CCC4=CC(=O)CC[C@]4(C)[C@H]3CC[C@]12C`, the figure is 12.3% (active); as for `NC(=O)c1cccc(N)c1`, 19% (active). Turning to `Oc1ccc(O)cc1`, the inhibition was 14.7% (active). For the molecule `O=NN(CCCl)C(=O)NCCCl`, the inhibition is 10.3% (active). Take `Nc1ncnc2c1ncn2C1CCCO1` (centres undefined): the inhibition is -13.6%. On to `CCN(CC)CCCN(c1ccccc1)C1Cc2ccccc2C1`, for which the inhibition was 94.2% (active). For `CC(=O)O[C@H]1Cc2ccccc2N(C(N)=O)c2ccccc21`, the inhibition was -8.4%. As for `N=C(N)c1ccc(N)cc1`, the figure is -0.4%; as for `C=CCNc1ncnc2ccc(Br)cc12`, 12.6% (active); as for `CN1CCN2c3ccccc3Cc3ccccc3C2C1` (centres undefined), 9.7% (active). As for `CCC1(c2ccccc2)C(=O)NCNC1=O`, the figure is -13.9%; as for `C[C@](N)(Cc1ccc(O)cc1)C(=O)O`, 2.9% (active). Take `Oc1ccc(Cn2cc[nH]c2=S)cc1`: the inhibition was 22.2% (active).
